# Results published in publication PMC6579518.
# Key:
# Experiment in all cases: cross-link between two proteins; cross-linking mass spectrometry
# [1] = target: Cytoplasmic 60S subunit biogenesis factor REI1 (UniProt P38344)
# [2] = target: Large ribosomal subunit protein eL18A (UniProt P0CX49)
# [3] = target: Large ribosomal subunit protein eL19A (UniProt P0CX82)
# [4] = target: Large ribosomal subunit protein uL2A (UniProt P0CX45)
# Large subunit GTPase 1 = Large subunit GTPase 1 (UniProt P53145)
# [5] = target: Large ribosomal subunit protein eL20A (UniProt P0CX23)
# [6] = target: rRNA biogenesis protein RRP5 (UniProt Q05022)
# [7] = target: Large ribosomal subunit protein eL32 (UniProt P38061)
# [8] = target: Large ribosomal subunit protein eL37A (UniProt P49166)
# [9] = target: Large ribosomal subunit protein uL13B (UniProt P26785)
# [10] = target: Shuttling pre-60S factor ECM1 (UniProt P39715)
# [11] = target: Nucleolar GTP-binding protein 1 (UniProt Q02892)
# [12] = target: Probable metalloprotease ARX1 (UniProt Q03862)
# [13] = target: Proteasome-interacting protein CIC1 (UniProt P38779)
# Large ribosomal subunit protein eL43A, P0CX25, sequence (P0CX25 whole entry): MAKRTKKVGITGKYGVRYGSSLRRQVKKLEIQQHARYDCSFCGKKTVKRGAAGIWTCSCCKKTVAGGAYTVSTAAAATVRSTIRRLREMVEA
# Large ribosomal subunit protein eL19A, sequence (P0CX82 whole entry): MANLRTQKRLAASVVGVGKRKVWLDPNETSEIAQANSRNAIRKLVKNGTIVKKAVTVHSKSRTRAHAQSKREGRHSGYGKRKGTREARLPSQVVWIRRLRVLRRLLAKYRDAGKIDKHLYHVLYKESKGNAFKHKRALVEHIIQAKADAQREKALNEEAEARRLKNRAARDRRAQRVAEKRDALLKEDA
# Large subunit GTPase 1, sequence (P53145 whole entry): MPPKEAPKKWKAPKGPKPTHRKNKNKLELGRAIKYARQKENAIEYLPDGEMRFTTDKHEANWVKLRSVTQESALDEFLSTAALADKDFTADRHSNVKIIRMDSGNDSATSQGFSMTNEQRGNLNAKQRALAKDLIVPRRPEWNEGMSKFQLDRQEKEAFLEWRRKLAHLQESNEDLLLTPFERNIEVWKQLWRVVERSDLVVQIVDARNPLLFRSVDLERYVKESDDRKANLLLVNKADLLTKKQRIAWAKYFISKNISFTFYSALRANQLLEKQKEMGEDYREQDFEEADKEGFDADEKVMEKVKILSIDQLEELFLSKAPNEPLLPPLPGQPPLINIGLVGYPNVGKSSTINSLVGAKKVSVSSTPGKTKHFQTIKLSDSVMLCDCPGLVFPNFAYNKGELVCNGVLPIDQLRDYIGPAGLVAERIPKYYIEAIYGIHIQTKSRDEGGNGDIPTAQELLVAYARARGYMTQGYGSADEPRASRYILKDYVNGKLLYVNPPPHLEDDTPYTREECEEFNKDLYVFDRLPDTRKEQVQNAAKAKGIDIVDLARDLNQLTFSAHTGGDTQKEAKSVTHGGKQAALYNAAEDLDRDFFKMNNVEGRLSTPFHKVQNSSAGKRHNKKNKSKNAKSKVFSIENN
# Large ribosomal subunit protein uL2A, P0CX45, sequence (P0CX45 whole entry): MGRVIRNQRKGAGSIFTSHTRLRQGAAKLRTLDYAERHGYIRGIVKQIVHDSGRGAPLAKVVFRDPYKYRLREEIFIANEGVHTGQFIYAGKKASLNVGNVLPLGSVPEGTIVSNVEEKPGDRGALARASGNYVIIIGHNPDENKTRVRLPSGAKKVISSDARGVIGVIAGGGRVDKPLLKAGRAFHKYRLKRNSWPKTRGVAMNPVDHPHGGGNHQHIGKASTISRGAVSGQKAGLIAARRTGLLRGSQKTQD
# Large ribosomal subunit protein uL2A, sequence (P0CX45 whole entry): as above
# Probable metalloprotease ARX1, sequence (Q03862 whole entry): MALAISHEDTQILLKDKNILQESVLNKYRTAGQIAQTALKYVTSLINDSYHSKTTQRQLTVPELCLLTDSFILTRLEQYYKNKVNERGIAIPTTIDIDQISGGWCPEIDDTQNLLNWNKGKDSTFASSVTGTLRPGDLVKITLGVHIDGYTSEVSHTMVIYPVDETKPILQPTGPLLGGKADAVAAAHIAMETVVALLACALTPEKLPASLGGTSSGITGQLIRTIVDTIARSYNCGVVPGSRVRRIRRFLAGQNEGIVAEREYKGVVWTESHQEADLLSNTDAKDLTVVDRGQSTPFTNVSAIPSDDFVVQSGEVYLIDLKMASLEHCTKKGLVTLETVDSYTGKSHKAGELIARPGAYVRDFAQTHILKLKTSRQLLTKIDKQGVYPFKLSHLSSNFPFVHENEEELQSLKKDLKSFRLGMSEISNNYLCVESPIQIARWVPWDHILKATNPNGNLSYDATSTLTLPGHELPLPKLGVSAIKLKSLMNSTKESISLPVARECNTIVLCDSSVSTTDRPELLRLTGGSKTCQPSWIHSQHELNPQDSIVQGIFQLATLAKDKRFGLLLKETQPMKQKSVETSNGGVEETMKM
# Large ribosomal subunit protein eL18A, sequence (P0CX49 whole entry): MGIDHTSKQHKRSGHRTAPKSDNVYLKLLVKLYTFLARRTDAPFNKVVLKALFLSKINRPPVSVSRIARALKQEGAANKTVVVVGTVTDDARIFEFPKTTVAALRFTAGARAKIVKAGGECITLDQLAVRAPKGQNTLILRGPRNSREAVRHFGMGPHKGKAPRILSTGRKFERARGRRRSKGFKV
# Large ribosomal subunit protein eL20A, sequence (P0CX23 whole entry): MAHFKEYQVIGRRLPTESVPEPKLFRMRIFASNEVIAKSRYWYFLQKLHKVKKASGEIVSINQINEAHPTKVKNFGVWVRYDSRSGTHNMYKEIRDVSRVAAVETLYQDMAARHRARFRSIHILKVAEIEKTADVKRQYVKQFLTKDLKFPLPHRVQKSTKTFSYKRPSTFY
# Large ribosomal subunit protein eL15A, P05748, sequence (P05748 whole entry): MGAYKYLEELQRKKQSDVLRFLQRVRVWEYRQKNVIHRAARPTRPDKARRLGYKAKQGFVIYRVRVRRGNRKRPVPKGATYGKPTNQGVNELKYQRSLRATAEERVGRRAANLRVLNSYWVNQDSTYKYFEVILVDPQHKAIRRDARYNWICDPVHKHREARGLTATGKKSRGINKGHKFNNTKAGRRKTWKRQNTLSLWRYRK
# Large ribosomal subunit protein uL14A, P0CX41, sequence (P0CX41 whole entry): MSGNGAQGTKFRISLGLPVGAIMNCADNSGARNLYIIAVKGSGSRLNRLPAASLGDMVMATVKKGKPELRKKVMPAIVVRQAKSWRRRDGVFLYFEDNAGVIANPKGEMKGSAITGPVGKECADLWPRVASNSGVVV
# rRNA biogenesis protein RRP5, sequence (Q05022 whole entry): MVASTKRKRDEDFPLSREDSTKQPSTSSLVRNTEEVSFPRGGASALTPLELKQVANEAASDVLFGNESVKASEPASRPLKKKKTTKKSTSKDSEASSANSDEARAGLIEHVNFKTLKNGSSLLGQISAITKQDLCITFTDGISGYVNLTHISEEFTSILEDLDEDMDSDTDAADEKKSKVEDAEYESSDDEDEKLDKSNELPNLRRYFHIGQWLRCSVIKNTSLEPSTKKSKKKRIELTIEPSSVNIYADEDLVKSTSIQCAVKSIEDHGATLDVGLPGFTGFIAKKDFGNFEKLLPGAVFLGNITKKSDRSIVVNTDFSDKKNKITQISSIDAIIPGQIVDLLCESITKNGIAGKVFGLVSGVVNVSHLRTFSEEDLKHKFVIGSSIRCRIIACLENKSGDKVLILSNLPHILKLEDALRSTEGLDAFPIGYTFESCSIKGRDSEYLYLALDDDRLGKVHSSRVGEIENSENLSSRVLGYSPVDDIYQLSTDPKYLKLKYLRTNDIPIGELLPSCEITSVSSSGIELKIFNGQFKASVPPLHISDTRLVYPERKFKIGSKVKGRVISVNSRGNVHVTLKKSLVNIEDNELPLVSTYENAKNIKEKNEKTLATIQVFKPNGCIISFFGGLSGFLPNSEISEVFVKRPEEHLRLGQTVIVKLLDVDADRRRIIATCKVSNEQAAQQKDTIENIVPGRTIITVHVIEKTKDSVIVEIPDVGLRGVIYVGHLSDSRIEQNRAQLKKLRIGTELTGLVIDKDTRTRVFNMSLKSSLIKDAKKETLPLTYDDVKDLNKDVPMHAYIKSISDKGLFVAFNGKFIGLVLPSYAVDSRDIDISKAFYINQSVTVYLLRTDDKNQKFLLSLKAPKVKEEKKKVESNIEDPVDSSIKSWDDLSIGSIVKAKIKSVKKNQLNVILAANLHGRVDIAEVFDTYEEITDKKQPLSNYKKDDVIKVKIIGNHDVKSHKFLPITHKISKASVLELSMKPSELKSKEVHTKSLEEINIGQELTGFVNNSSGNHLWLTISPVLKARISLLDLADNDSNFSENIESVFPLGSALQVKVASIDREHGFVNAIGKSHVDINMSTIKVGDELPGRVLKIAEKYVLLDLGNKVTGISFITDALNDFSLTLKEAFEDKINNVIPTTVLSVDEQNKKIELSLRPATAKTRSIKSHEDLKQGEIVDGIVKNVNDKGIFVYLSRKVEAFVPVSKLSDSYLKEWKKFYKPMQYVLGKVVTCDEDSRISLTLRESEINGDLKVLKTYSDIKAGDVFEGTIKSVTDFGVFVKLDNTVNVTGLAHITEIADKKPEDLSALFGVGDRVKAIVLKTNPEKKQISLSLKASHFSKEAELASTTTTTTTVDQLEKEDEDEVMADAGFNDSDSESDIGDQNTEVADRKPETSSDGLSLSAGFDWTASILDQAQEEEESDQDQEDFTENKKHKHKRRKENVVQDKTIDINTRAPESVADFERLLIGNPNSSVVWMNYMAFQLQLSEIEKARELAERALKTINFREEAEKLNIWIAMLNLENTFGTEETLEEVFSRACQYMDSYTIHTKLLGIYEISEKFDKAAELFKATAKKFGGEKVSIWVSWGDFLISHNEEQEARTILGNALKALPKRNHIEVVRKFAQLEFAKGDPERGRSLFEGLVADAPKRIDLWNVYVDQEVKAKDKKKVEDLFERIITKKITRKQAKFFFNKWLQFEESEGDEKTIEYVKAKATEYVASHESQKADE
# Large ribosomal subunit protein uL13B, sequence (P26785 whole entry): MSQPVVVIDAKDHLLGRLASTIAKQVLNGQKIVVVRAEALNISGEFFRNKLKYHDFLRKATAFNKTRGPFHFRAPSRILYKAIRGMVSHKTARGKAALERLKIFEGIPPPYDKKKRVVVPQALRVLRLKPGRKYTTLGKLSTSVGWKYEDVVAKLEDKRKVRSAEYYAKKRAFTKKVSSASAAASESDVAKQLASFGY
# Large ribosomal subunit protein uL15, P02406, sequence (P02406 whole entry): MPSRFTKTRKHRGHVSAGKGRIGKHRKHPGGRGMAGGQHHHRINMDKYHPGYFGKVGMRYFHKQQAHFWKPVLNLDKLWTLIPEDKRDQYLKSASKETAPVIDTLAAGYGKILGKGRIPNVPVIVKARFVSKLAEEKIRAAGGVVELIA
# Large ribosomal subunit protein eL29, P05747, sequence (P05747 whole entry): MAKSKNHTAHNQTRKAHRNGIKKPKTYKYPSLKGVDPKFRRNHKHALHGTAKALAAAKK
substance,measurement,setting,value
"Large ribosomal subunit protein eL24A, P04449",listed as a hit,[1],yes
"Large ribosomal subunit protein eL29, P05747",listed as a hit,[2],yes
"Large ribosomal subunit protein uL15, P02406",listed as a hit,[2],yes
"Large ribosomal subunit protein eL43A, P0CX25",listed as a hit,[3],yes
same,listed as a hit,[4],yes
same,listed as a hit,Large subunit GTPase 1,yes
"Ubiquitin-ribosomal protein eS31 fusion protein, P05759",listed as a hit,[3],yes
"Large ribosomal subunit protein eL33A, P05744",listed as a hit,[5],yes
"Large ribosomal subunit protein uL30A, P05737",listed as a hit,[5],yes
same,listed as a hit,[6],yes
"27S pre-rRNA (guanosine(2922)-2'-O)-methyltransferase, P25582",listed as a hit,[7],yes
"Large ribosomal subunit protein uL29A, P0CX84",listed as a hit,[8],yes
"Large ribosomal subunit protein eL15A, P05748",listed as a hit,[9],yes
"Large ribosomal subunit protein uL14A, P0CX41",listed as a hit,[4],yes
"Large ribosomal subunit protein uL2A, P0CX45",listed as a hit,Large subunit GTPase 1,yes
same,listed as a hit,[10],yes
"Pescadillo homolog, P53261",listed as a hit,[11],yes
"Cytoplasmic 60S subunit biogenesis factor REI1, P38344",listed as a hit,[12],yes
"Large ribosomal subunit protein uL24A, P05743",listed as a hit,[12],yes
"Large ribosomal subunit protein uL13A, P26784",listed as a hit,[13],yes
